Compound activity deposited in PubChem BioAssay by National Center for Advancing Translational Sciences (NCATS).
NPC1 prom act = qHTS Assay for NPC1 Promoter Activators. 320,000 compounds, 2.4% hits. Potency, µM (titrated, usually from 9.22 µM), usual class: activators. Huh7 NPC1 promoter luciferase reporter, 24 h. AID 485313, 2010; further: nearly all actives have a fitted effect of over 60% in size
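Stable NPC1-promoter luciferase Huh7 line; cpd (DMSO) 24 h, 37 °C, 5% CO2; Amplite luciferase reagent 10 min RT; luminescence readout. qHTS format.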
ELG1 genotox = qHTS screen for small molecules that induce genotoxicity in human embryonic kidney (HEK293T) cells expressing luciferase-tagged ELG1. HEK293T ELG1-luciferase reporter, luminescence, 16 h. Potency, µM (highest dose often 46 µM), usual class: activators. 330,000 compounds, 1.3% hits; further: nearly all actives have a fitted effect of over 60% in size
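Screening used a luciferase reporter fused to human ELG1 in HEK293T cells. Luminescence was read on a CCD plate imager after 16 hr exposure and 30 min ONE-Glo incubation.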
FLuc counter = qHTS profiling assay for firefly luciferase inhibitor/activator using purifed enzyme and Km concentrations of substrates (counterscreen for miR-21 project); Luciferin 4-monooxygenase (Photinus pyralis), P08659; purified FLuc, Km substrates, luminescence inhibition; Potency, µM (series often up to 57.5 µM), most hits filed as inhibitors; 360,000 compounds, 6.9% hits; AID 588342, 2011; further: nearly all actives have a fitted effect of over 55% in size
Target sequence (P08659 whole entry, looked up): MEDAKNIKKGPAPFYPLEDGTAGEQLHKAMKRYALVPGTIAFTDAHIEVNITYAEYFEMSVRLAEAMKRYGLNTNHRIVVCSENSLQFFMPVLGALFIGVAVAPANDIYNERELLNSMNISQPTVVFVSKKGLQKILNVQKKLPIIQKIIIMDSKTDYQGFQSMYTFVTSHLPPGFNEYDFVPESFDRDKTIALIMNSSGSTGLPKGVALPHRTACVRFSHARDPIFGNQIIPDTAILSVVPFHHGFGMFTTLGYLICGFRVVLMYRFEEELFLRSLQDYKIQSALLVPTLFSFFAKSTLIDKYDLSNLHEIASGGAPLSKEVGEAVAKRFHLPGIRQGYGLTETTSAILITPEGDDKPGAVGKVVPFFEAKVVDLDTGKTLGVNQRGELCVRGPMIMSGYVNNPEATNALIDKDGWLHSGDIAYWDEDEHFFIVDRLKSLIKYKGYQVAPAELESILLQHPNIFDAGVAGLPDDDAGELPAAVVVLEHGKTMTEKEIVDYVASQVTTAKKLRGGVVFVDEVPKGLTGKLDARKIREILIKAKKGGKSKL
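Biochemical qHTS of compounds, final roughly 60 µM downward over six points, against 10 nM purified firefly luciferase using Km concentrations of substrates (10 uM D-luciferin, 10 uM ATP) in Tris acetate pH 7.5 buffer; luminescence output.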
Rab9 promoter act = qHTS Assay for Rab9 Promoter Activators. Huh7 Rab9 promoter-luciferase reporter, luminescence, 24 h. Potency, µM (series often up to 9.22 µM), actives largely listed as activators. 320,000 compounds, 2.8% hits; further: nearly all actives have a fitted effect of over 60% in size
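Measured in stably transfected Huh7 cells bearing a Rab9 promoter–luciferase construct: 24 h compound treatment at 37 °C, followed by luminescence detection.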
SMN2 splice up = qHTS Assay for Enhancers of SMN2 Splice Variant Expression; HEK293 SMN2-luciferase splicing reporter, luminescence, 30-36 h; Potency, µM (doses to about 46.1 µM), usual class: activators; 210,000 compounds, 2.8% hits; further: nearly all actives have a fitted effect of over 55% in size
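HEK293 cells carry an SMN2 […]–luciferase reporter in which exon 7 inclusion puts luciferase in frame. Cells were plated 10-12 h before compound addition, then incubated 30-36 h at 37C. ONE-Glo luminescence was read; sodium butyrate at 4.5 mM final served as control.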
Large screens that a line does not name were inactive. Compounds with a hit are over-represented: about 7.4% of the library has one in this group of screens. The call rests on the fitted dose curve; in most records, active means well fitted curve in the direction sought with a large enough effect; inconclusive means small, poorly fitted or top-dose-only effect, or another doubt; inactive means no such curve, though single readings can be large; an effect the other way counts as inactive or inconclusive.

Cc1ccc(Nc2cc(C(=O)NCCCN3CCOCC3)c3ccccc3n2)cc1C	FLuc counter 12µM (no result: SMN2 splice up)
O=C(N/N=C/c1cccc(OC(=O)c2ccccc2Cl)c1)c1cccnc1	FLuc counter 23.9µM (no result: SMN2 splice up)
Cc1ccc(-n2ncc3c(N4CCN(Cc5ccccc5)CC4)ncnc32)cc1C	none (no result: NPC1 prom act, ELG1 genotox, Rab9 promoter act, SMN2 splice up)
CCOC(=O)Cn1nc(NC(=O)c2ccc3c(c2)OCO3)cc1C	FLuc counter inconclusive (no result: SMN2 splice up)
CCCCCCc1ccc(-c2ncc(N)cn2)cc1	ELG1 genotox inconclusive, FLuc counter 12µM, Rab9 promoter act inconclusive, SMN2 splice up 11.2µM
Cc1ccc(S(=O)(=O)N2CCOCC2)cc1NCC(=O)Nc1ccc(OC(F)(F)F)cc1	none (no result: NPC1 prom act, FLuc counter, Rab9 promoter act, SMN2 splice up)
COc1ccccc1C(=O)NC(=O)COC(=O)C1CC1C (stereo not given)	FLuc counter 8.5µM (no result: SMN2 splice up)
CCc1cc2c(=O)n(-c3ccc(Br)cc3)cnc2s1	NPC1 prom act 2.51µM, ELG1 genotox inconclusive, FLuc counter inconclusive, Rab9 promoter act 2.51µM, SMN2 splice up 5.01µM
Cc1ccc(S(=O)(=O)N/N=c2\oc3ccccc3cc2C(=O)Nc2cccc(C)c2)cc1	none
CC(C)(C)c1ccc(C(=O)CSc2n[nH]c(=O)[nH]c2=O)cc1	FLuc counter 12µM
COc1ccc(S(=O)(=O)N2CCOCC2)cc1NC(=O)c1cccc(Cl)c1	none (no result: SMN2 splice up)
O=C(Nc1ccc(C(F)(F)F)cc1[N+](=O)[O-])O[C@H]1[C@H](Cc2ccccc2)NS(=O)(=O)[C@H]2C[C@@H]3C=C[C@]12O3	none (no result: SMN2 splice up)
Oc1ccc(-c2csc(Nc3ccccn3)n2)cc1O	NPC1 prom act inconclusive, ELG1 genotox 3.66µM, FLuc counter 9.53µM (no result: SMN2 splice up)
CCC(=O)Nc1cccc(-c2nnc(SCC(=O)NCc3ccco3)n2C)c1	none
CNc1oc(/C=C/c2ccccc2)nc1C#N	NPC1 prom act inconclusive, ELG1 genotox inconclusive, FLuc counter 2.7µM, Rab9 promoter act 3.2µM, SMN2 splice up 11µM
Cc1ccc(N/C=C2\CCCCC2=O)c(C)c1	FLuc counter inconclusive
CNC(=O)COC(=O)/C=C/c1cn(-c2ccccc2)nc1-c1ccc(C)o1	FLuc counter 15.1µM (no result: SMN2 splice up)
COc1ccccc1C(=O)n1nc(-c2ccccc2)nc1NCc1ccc(Cl)cc1	none (no result: NPC1 prom act, ELG1 genotox, Rab9 promoter act)
Cn1ccnc1Sc1ccc(/C=N/NC(=O)c2ccccc2O)cc1[N+](=O)[O-]	FLuc counter 5.36µM
Cn1c2ccccc2c2cc(/C=N/NC(=O)c3ccc(O)cc3O)ccc21	FLuc counter inconclusive (no result: SMN2 splice up)
COc1cc(OC)cc(-c2nc(-c3cccs3)no2)c1	NPC1 prom act inconclusive, FLuc counter 11µM, Rab9 promoter act inconclusive
CCOc1ccc2nc(/N=C/c3c(C)[nH]n(-c4ccc(C)cc4)c3=O)sc2c1	NPC1 prom act inconclusive, FLuc counter 4.8µM, Rab9 promoter act inconclusive, SMN2 splice up 14µM
Cc1cc(C(=O)CN2C(=O)NC3(CCCc4ccccc43)C2=O)c(C)n1Cc1cccs1 (stereo not given)	FLuc counter 6.01µM
COc1cc(C(=O)N/C(=C/c2ccc(F)cc2)C(=O)NC(C(=O)O)c2ccccc2)cc(OC)c1OC (stereo not given)	none (no result: SMN2 splice up)
O=C(O)CCC(=O)NNC(=O)CCC(=O)Nc1ccccc1	none
COc1cc(CCCN2C(=S)NC[C@@H]2c2ccccc2)cc(OC)c1OC	none (no result: SMN2 splice up)
Cc1cccc(NC(=O)Nc2ccc(C)c(C)c2)n1	NPC1 prom act inconclusive, ELG1 genotox inconclusive, FLuc counter 2.1µM, Rab9 promoter act inconclusive, SMN2 splice up inconclusive
O=C(NCCN1CCOCC1)c1ccc(-c2ccccc2)cc1	none
CC(=O)Nc1cc(NC(C)=O)cc(-c2nc3ccccc3[nH]2)c1	none
O=C(NNS(=O)(=O)c1ccccc1F)c1cc(-c2ccccc2)n[nH]1	none (no result: SMN2 splice up)
COc1ccccc1-c1nnc(SCC(=O)O)n1-c1ccccc1	FLuc counter inconclusive
Cc1ccc(C(=O)N/N=C\c2cccc(OC(=O)c3cccc(F)c3)c2)cn1	FLuc counter 8.49µM (no result: SMN2 splice up)
CN(C)C(=O)CSc1nnc2sc3ccccc3n12	none
C/C(=N\Nc1ccccc1C(=O)O)c1ccncc1	NPC1 prom act 2.2µM, ELG1 genotox 3.3µM, FLuc counter 11µM, Rab9 promoter act 3.2µM (no result: SMN2 splice up)
CC(=O)c1cccc(NC(=O)c2ccc3c(c2)OCO3)c1	NPC1 prom act inconclusive, FLuc counter 26.9µM, Rab9 promoter act inconclusive (no result: SMN2 splice up)
Cc1ccc(-c2nn(Cc3ccccc3)cc2C(=O)N2CCN(c3ccccn3)CC2)cc1	none (no result: SMN2 splice up)
